Where “and” joins values, the source holds several entries; their conditions need not be identical. Equal entries are not always repeated. This is part of a sample that, as a whole, favours compounds with a hit. Of some 83,000 tested, about 20% had one in any assay.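 For each line, cells grew in 96-well plates with the test compound present at a single concentration for 48 hours.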 A number with no mark means an inactive call. Calls of active or inactive are those of the source. The calls were made as follows: active = growth percent below 10; inactive = the rest.

In this assay the test system is SK-MEL-5 melanoma. As to the kind of experiment: NCI-60 one-dose screen, 48 h (100 = growth as untreated, 0 = no growth, -100 = all killed). The settings on record: 10 µM unless noted.
As to `Cc1cc(Br)ccc1-n1cc(C#N)c(N)c1C(=O)c1ccc(Br)cc1`, the growth was 95.7%.
With `CCCCCCN1C=C/C(=C\C(=O)n2ccc3ccccc32)c2ccccc21`, the growth was 30.8%.
Turning to `Cc1ccc(CSC2=C(Cl)CN(c3ccc(Cl)cc3)C2=O)cc1`, the growth is 99.8%.
To `Clc1ccc(CSc2nnc(-c3ccc(Cl)cc3)n2-c2ccccc2)cc1` belongs 94.3%; to `NS(=O)(=O)c1ccc(CCn2c(-c3ccc(C(=O)O)cc3)nc(-c3ccccc3)c2-c2ccccc2)cc1`, 99.1%; to `CC(=C(c1ccc(OCCCN(C)C)cc1)c1ccc(OCCCN(C)C)cc1)c1ccc(Cl)cc1`, 98.5%.
In the case of `CC[C@]12CC(C(=O)OC)=C3Nc4ccccc4[C@@]34CCN(C14)[C@@H]1c3cc4c(cc3O[C@@H]1[C@H]2O)NC1=C(C(=O)OC)C[C@@]2(CC)C3N(CC[C@@]143)C[C@H]1O[C@H]12` (stereo partly drawn) it was -75.7% (active); in that of `Cc1ccc(-c2csc(N/N=C/c3cccs3)n2)cc1`, 72.8%; in that of `CN1CCC[C@]2(C)[C@H]3CC[C@@H]4[C@@H]5[C@H]6OC[C@@]5(CCC6(C)C)CC[C@@]4(C)[C@]3(C)CC[C@H]2C1(C)C`, 93.8%.
In the case of `O=S(=O)(Oc1ccc(-c2cn3ccoc3n2)cc1)c1cccc(C(F)(F)F)c1` it was 96.1%.
On to `CC(Nc1c(C#N)cnc2ccc(-c3cncc(-c4n[nH]c(=O)o4)c3)cc12)c1ccccc1` (stereo not drawn), for which the growth was -84.8% (active).
In the case of `C#CCN(C)CCCOc1ccc(NC(=O)CCCCCCCCC(=O)NO)cc1Cl` it was 54.9%; in that of `CCCc1cc2cc(-n3nc(CC)c4c3CC(C)(C)CC4=O)cc(NC3CCC(O)CC3)c2c(=O)[nH]1` (stereo not drawn), 14.1%.
In the case of `O=C(CN1CCN(c2cc(=O)[nH]c3ccc(F)cc23)CC1)N(c1ccccc1)c1ccccc1` it was 100%.
To `CN1CCN(c2ccc(Nc3nc(NCCCNS(=O)(=O)c4cccc(F)c4)c4sccc4n3)cc2)CC1` belongs -77.6% (active); to `COc1ccc(C(=NNS(=O)(=O)c2ccc(C)cc2)c2ccccc2)cc1OC`, 97.6%.
For the molecule `COc1ccc(/C=N/NC(=O)c2c(N)nn(C)c2Nc2ccccc2)cc1Oc1ccccc1`, the growth is 93.8%.
Turning to `C#C[C@]1(O)CC[C@H]2[C@@H]3CC=C4c5sc(NCc6ccccc6)nc5CC[C@]4(C)[C@H]3CC[C@@]21C`, the growth is 58.2%.
As for `Cc1cc(NS(=O)(=O)c2ccc(NC(=O)CSc3nc4ccccc4c(=O)n3-c3ccccc3)cc2)no1`, the growth is 98.4%.
As for `CC(C)NC(=O)c1cc(-c2ccc(NC(=O)Nc3ccc(F)c(C(F)(F)F)c3)cc2)nc2cccnc12`, the growth was 93.2%.
In the case of `CCOC(=O)c1cccnc1Nc1ccc(NC(=O)Nc2ccc(Cl)c(C(F)(F)F)c2)cc1` it was 67.8%; in that of `O=C(CSc1nc2ccccc2c(=O)n1-c1ccc(S(=O)(=O)Nc2ccc(Cl)nn2)cc1)Nc1ccc(S(=O)(=O)Nc2ccc(Cl)nn2)cc1`, 97.2%.
Regarding `COc1cc(-c2nc(-c3ccccc3)[nH]c2-c2ccnc(NCCCNS(=O)(=O)c3ccc(C(F)(F)F)cc3)n2)ccc1Cl`, the growth is 22.4% and 52.3%.
For the molecule `Cc1csc(/N=C(N)/N=C(\N)c2cccc(C#N)c2)n1`, the growth was 85.7%.
To `CC[C@]12C=CCN3CC[C@]4(C(=C(C(=O)OC)C1)Nc1cc5c(cc14)[C@@H]1[C@H](O5)[C@@H](O)[C@@]4(CC)CC(C(=O)OC)=C5Nc6cc(O)ccc6[C@@]56CCN1C46)C32` (stereo partly drawn) belongs -41.5% (active); to `COc1ccc(OC)c(CCn2cncc2-c2c[nH]c3ccc(Cl)cc23)c1`, -19.8% (active).
In the case of `Cc1ccc(-c2cc3nc(C(Cl)Cl)nc(-c4ccc(S(=O)(=O)N(C)C)cc4)n3n2)cc1` it was 91.5%.
In the case of `CC1=C(C)C(=O)C(Nc2cccc(C(=O)OC(C)(C)C)c2)=C(Cl)C1=O` it was 98.1%; in that of `COC(=O)c1ccc(NC2=C(Cl)C(=O)C(C)=C(C)C2=O)cc1`, 44.6%; in that of `Cc1nc(/N=C(N)/N=C(\N)c2cccc(Br)c2)sc1C`, 69.8%.
In the case of `COC(=O)c1cccc(NC2=C(Cl)C(=O)c3nc(C)ccc3C2=O)c1`, the growth was 97.9%.
In the case of `CN(C)c1ccc(/C=N/Nc2nc(N/N=C/c3ccc(N(C)C)cc3)nc(N3CCCCC3)n2)cc1`, the growth was 86.7%.
To `OCC(Nc1ncnc2ccc(-c3cnc4cnccn34)cc12)c1ccccc1` (stereo not drawn) belongs 37.5%.

These data come from PubChem BioAssay (NCI).
